High-throughput results deposited in PubChem by National Center for Advancing Translational Sciences (NCATS).
Hits are enriched below; roughly 4.8% of the tested compounds scored in any of these assays.
DRD3 antagonist: antagonists of human D3 dopamine receptor; P35462; D3R cells, DiscoveRx beta-arrestin luminescence, antagonist mode; stronger effect = lower value; max response, negative = inhibition, %; actives 2.5% (n = 360,000); AID 652054; in the data active means max response below about -50%; inconclusive means no clear call, values can overlap the other calls; further: on the % scale 0 is the no-effect control and ±100 the full control effect
Target sequence (P35462 whole entry, looked up): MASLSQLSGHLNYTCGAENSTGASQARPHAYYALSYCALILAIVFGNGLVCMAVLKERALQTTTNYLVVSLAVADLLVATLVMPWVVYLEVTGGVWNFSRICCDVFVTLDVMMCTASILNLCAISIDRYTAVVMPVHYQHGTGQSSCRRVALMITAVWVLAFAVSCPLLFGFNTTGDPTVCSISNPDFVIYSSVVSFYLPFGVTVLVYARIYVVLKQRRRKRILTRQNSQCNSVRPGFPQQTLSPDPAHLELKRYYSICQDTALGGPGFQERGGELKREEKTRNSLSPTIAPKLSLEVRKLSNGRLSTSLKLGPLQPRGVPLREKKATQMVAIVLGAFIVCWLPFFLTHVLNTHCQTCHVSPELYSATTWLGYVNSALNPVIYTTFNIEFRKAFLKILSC
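Cells plated overnight at 1500 cells/well, then exposed to library compounds with dopamine controls for 90 minutes at 37 degrees C. DiscoveRx reagent added for 30–60 minutes at room temperature; luminescence read, quantitative HTS format.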
ATXN2 expr inh: reduces ATXN2 reporter expression in HEK-293 cells; HEK-293 ATXN2-luciferase reporter, luminescence, 24 h; Potency, µM (top dose mostly 57 µM), for inactives: at the top dose activity change, negative = inhibition, hits mostly inhibitors; actives 0.72% (n = 360,000); AID 1745845; further: potency means the concentration at half of the fitted maximal effect; on the % scale 0 is the no-effect control and ±100 the full control effect; nearly all actives have a fitted effect of over 55% in size
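ATXN2-luciferase reporter cells (luciferase flanked by upstream and downstream ATXN2 gene portions) were treated 24 h at 37 °C with compounds at up to 57 uM. SteadyGlo luminescence gave expression; GF-AFC fluorescence gave viability.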
D3 ag: D3 dopamine receptor (human) agonism; P35462; D3R DiscoveRx beta-arrestin cells, luminescence, 90 min; max activation, %; actives 0.58% (n = 410,000); in the data active means max activation above about 30%; further: 0% is about no effect
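Agonist-mode cell screen: cells plated at 1500/well and incubated overnight at 37 °C, then exposed to library compounds for 90 min at 37 °C. Detection reagent was added for 30–60 min at room temperature, and luminescence was read.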
ATXN viability: reduces viability in counter-screen for ATXN expression inhibitors | S2 cells (HEK-293 line with an ATXN2-luciferase reporter) viability, CellTiter-Fluor protease fluorescence, 24 h | Potency, µM (titrated, usually from 56.7 µM), usual class: cytotoxic | actives 0.49% (n = 400,000) | AID 651635; further: potency means the concentration at half of the fitted maximal effect; nearly all actives have a fitted effect of over 40% in size
HepG2 viability: HepG2 cytotoxicity, counter-screen for TGF-b inhibitors. HepG2 CAGA-GFP viability, ATP luminescence, 18 h. actives 0.76% (n = 410,000). Potency, µM (top dose mostly 46.1 µM), for the others: at the top dose activity change, negative = cytotoxicity, most hits filed as cytotoxic; further: potency means the concentration at half of the fitted maximal effect
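CellTiter-Glo luminescence gave cytotoxicity after 18 hours at 37 degrees C. The cells were HepG2 CAGA-GFP in 1% FBS DMEM, stimulated with 500 pg/mL TGF-beta after compound addition. %Activity was normalised to no-cell wells (complete cell-killing) and DMSO (no toxicity), and curves were fitted and classified.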
TGFb SMAD3 inh: blocks TGF-b signaling | HepG2 CAGA-GFP TGF-b/SMAD3 reporter, GFP fluorescence, 18 h; TGF-beta stimulated, 500 pg/mL final | Potency, µM (top dose mostly 46.1 µM), for inactives: top-dose activity, negative = inhibition, actives largely listed as inhibitors | actives 1.2% (n = 410,000) | AID 588855; further: potency means the concentration at half of the fitted maximal effect; on the % scale 0 is the no-effect control and ±100 the full control effect; nearly all actives have a fitted effect of over 65% in size
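HEPG2 CAGA-GFP reporter cells (1000/well, DMEM with 1% FBS) received compounds, then recombinant TGF-beta at 500 pg/mL final for 18 hours at 37 degrees C. Per-cell GFP summed per well was normalised to unstimulated and stimulated DMSO controls before curve fitting.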
* hit, by the source's call; i = inactive; ? = inconclusive; . = no result shown; ! = a repeat was not active. Unless noted, the call rests on the fitted dose curve; in most records, active means well fitted curve in the direction sought with a large enough effect; inconclusive means small, poorly fitted or top-dose-only effect, or another doubt; inactive means no such curve, though single readings can be large; an effect the other way counts as inactive or inconclusive.

SMILES | DRD3 antagonist | ATXN2 expr inh | D3 ag | ATXN viability | HepG2 viability | TGFb SMAD3 inh
O=C1c2ccccc2S(=O)(=O)c2cc(N3CCN(c4ccccc4)CC3)ccc21 | 78 | 5% | 52* | i | -2% | 5%
O=C(/C=C/c1cccc(Cl)c1Cl)OCC(=O)N1CCOCC1 | -59* | 8% | -2 | i | -21% | 1%
Cc1oc2c(c1C(=O)c1ccccc1)C(=O)C(=O)c1ccccc1-2 | ? | 3.5µM* | -10 | . | 4.5µM* | ?
CCCCCCCCN1[C@@H](CC(C)=O)c2ccc(/C=C/C(C)=O)cc2S1(=O)=O | . | . | . | . | -16% | ?
Cc1ccc(C#N)c(SCc2ccccc2F)n1 | 2 | -13% | 2 | i | 40% | -3%
COc1cccc(OC)c1C(=O)NNC(=O)c1cccc(COc2ccc3c(c2)CCC3)c1 | -13 | 5.6µM* | -2 | i | -25% | -2%
Cc1cccc([C@@H]2[C@@H]3C(=O)N(Cc4ccccc4)C(=O)[C@@H]3[C@]3(C)C(=O)N(c4cccc(Cl)c4)C(=O)N23)c1 | -60* | -2% | -5 | ? | 23% | 1%
Cc1ccc(O)c(-c2cc3ccccc3[nH]2)c1 | 15 | 51% | 6 | i | -64% | 16µM*
Cn1c(-n2cccc2)c(-c2c(-c3ccccc3)[nH]c3c2c(=O)n(C)c(=O)n3C)c(=O)n(C)c1=O | . | 10% | 1 | i | -4% | 18%
O=C(NC(c1ccc(-c2ccccc2)cc1)c1cnccn1)C1CCN(CCCOc2ccccc2)CC1 (stereo unspecified) | -73* | ? | -15 | 32µM* | -97% | ?
COc1ccccc1CN1[C@@H](CC(=O)O)c2ccccc2S1(=O)=O | -54* | 4% | 8 | i | 4% | -51%
CC1CCN(c2nc3ccc(C(=O)O)cc3s2)CC1 | -11 | 2.2µM* | -11 | i | 5% | -4%
Cc1ccc(NS(=O)(=O)c2ccc(Cl)c(C(=O)Nc3ccccc3-c3nc4ccccc4[nH]3)c2)cc1C | -14 | ? | -4 | ? | -77% | 11µM*
CC(C)CC(=O)Nc1ccnn1C1CCN(C(=O)c2ccc(F)cc2Cl)CC1 | -24 | 6% | -4 | i | -12% | -4%
CCOc1ccc2ncc(S(=O)(=O)c3ccccc3)c(N3CCN(c4ccccc4)CC3)c2c1 | 4 | 2% | 6 | i | -4% | 3%
CCOc1ccc(NC(=O)c2cnn(-c3ccc(C)c(C)c3)c2C2CCN(C(=O)OC(C)(C)C)CC2)cc1 | . | . | -2 | . | 0% | -2%
Cc1ncc2c(c1CNC(=O)c1cncs1)CCN(C(=O)c1ccc(C(F)(F)F)cc1)C2 | . | . | . | i | . | .
CC(=O)N(C1=C(N2CCOCC2)C(=O)c2ccccc2C1=O)c1ccc(C(=O)O)cc1 | 16 | . | -5 | ? | -20% | -25%
COc1ccc(N2C(=O)[C@@H]3C[C@H]2CN3Cc2cccn2-c2ccc(Cl)cn2)c(C)c1 | . | . | . | i | . | .
COCCN=c1scc(-c2ccco2)n1/N=C/c1ccc(O)c(O)c1O | 19 | -14% | 117* | i | 4% | 11%
COc1ccc(OC2C(=O)N(Cc3ccc4c(c3)OCO4)C2c2sccc2C)cc1 (stereo unspecified) | 39 | ? | 34* | i | -24% | 1%
CC(C)[C@H](NC(=O)Cc1ccccc1)C(=O)OCc1cc(=O)n2c(n1)sc1ccccc12 | 21 | 6% | 3 | i | -25% | 16µM*
CC1CCc2c(sc3ncnc(NCCN4CCOCC4)c23)C1 (stereo unspecified) | -71* | 28% | -7 | i | -31% | -1%
CCOC(=O)N1CCN(C(=O)c2ccc(-n3c(=S)[nH]c4ccccc4c3=O)cc2)CC1 | 13 | -22% | 42* | i | 3% | 0%
O=C(Nc1ccccc1Oc1cccnc1)C1CCCN(Cc2ccccc2O)C1 (stereo unspecified) | 14 | -21% | 10 | i | -7% | -3%
SMILES | DRD3 antagonist | ATXN2 expr inh | D3 ag | ATXN viability | HepG2 viability | TGFb SMAD3 inh
CCOC(=O)C1(CC2CCCCO2)CCN(Cc2ccc(OC)cc2F)CC1 (stereo unspecified) | -67* | -26% | -12 | i | -10% | -25%
CCOC(=O)N1CCC(NC(=O)c2ccc3c(c2)N(Cc2ccccc2)C(=O)c2ccccc2S3(=O)=O)CC1 | . | . | 7 | . | -15% | .
CCOc1ccc(NC(=O)CC2C(=O)N(c3ccc(F)cc3)C(=O)N2CCc2sccc2C)cc1 (stereo unspecified) | . | -17% | 3 | ? | -19% | ?
CCOCCCNC(=O)c1cnc2sc(N3CCCCCC3)nn2c1=O | . | . | 11 | . | 3% | 0%
Fc1ccc(Nc2nc(N3CCOCC3)c3ccccc3n2)cc1 | 25 | -19% | -1 | i | -38% | ?
Oc1ccc(CNc2ccccc2)c2cccnc12 | 10 | -35% | -4 | i | -52% | ?
CCc1oc2ccccc2c1C(=O)CCN1CCCCC1 | -94* | -21% | -7 | i | -25% | ?
Cc1c(C(=O)N2CCC(C)CC2)c(S(=O)(=O)Nc2cccc(C#N)c2)c(C)n1C | . | . | 7 | . | 1% | 0%
CCN(Cc1ccncc1)Cc1ccc2c(c1)CN(C(=O)c1cccc3c(C)c(C)[nH]c13)CCO2 | . | . | . | i | . | .
CC(C)C[C@@H](CN1CCCC1CN1C(=S)NC[C@@H]1Cc1ccc(O)cc1)N1C[C@H](Cc2ccccc2)N(CC2CCCCC2)C1=S (stereo partly specified) | -5 | -15% | 29 | ? | -34% | ?
COc1ccc(CC(N)c2csc(NC(=O)c3ccccc3OC)n2)cc1 (stereo unspecified) | 15 | 22µM* | 2 | ? | -49% | -21%
COc1ccc(OC2C(=O)N(Cc3ccc(F)cc3)C2c2ccc(OC)c(OC)c2)cc1 (stereo unspecified) | -14 | 6% | -11 | i | -8% | -2%
O=C(NCC(c1ccco1)N1CCN(c2ccccc2F)CC1)C(=O)NC1CCCC1 (stereo unspecified) | 20 | 2% | 36* | i | 4% | 9%
C/C(N)=C(/C#N)C(=O)CSc1nc2ccccc2c(=O)n1Cc1ccc(F)cc1 | -8 | . | -3 | ? | -46% | 11µM*
CCc1nc(Oc2cccc(F)c2)c2oc3ccccc3c2n1 | . | 13% | 4 | i | -28% | 0%
CCOc1ccc(-c2nonc2NC(=O)c2oc3ccc(F)cc3c2C)cc1 | . | -16% | -14 | ? | -16% | ?
Cc1cc(C)c(S(=O)(=O)/N=C2\C=C(Nc3ccc(C(=O)O)cc3)C(=O)c3ccccc32)c(C)c1 | -77* | 28µM* | -34 | ? | 16µM* | ?
CC1CCN(c2ccc(-c3cccc(NC(=O)C(F)(F)F)c3)nn2)CC1 | -14 | ? | -7 | i | 20µM* | 2%
COc1[nH]c(/N=C/c2ccco2)c(C#N)c1C#N | . | . | . | . | -13% | 7%
CCOC(=O)c1c(C)oc2ccc(N(C(=O)c3ccncc3)S(=O)(=O)c3ccc(F)cc3C)cc12 | . | ? | 2 | ? | 14µM* | ?
